# From PubChem BioAssay AID2717 (Broad Institute, 2010)
# Values joined by “and” are separate entries in the source; they are usually repeats but may differ in a detail not shown here. Equal values may be shown once. In all, about 300,000 compounds went through this assay and about 3,200 (1.1%) were called active. This excerpt belongs to a sample that is enriched for actives. Values without a mark were called inactive. No stated cut-off is given here; in the data, active means inhibition above about 75%; inconclusive means no clear call, values can overlap the other calls; inactive means below that; tested in HMLE shEcad cells.
# Assay: cancer stem cell viability inhibitors, primary screen, luminescence (AID 2717)
# Settings: cancer stem cell-like cells viability, at 7.5 µM, stronger effect = higher value
row,Compound,inhibition
1,COc1ccc(C2=NN(c3nc4ccccc4s3)C(=O)C2)cc1,81.2% (active)
2,O=C(NCCc1ccccc1)C1CCN(S(=O)(=O)c2ccc(Br)s2)CC1,-3.18%
3,COc1ccccc1NS(=O)(=O)c1ccc(C)c(C(=O)NNC(=O)c2csc(N3CCOCC3)n2)c1,-11.7%
4,Cc1cc(NC(=O)COC(=O)/C=C/c2ccc(C)o2)no1,-11.7%
5,O=C(CC1Nc2ccccc2NC1=O)Nc1ccccc1 (stereo not drawn),100% (active)
6,CCN1C(=O)/C(=C\N2CCN(c3cccc(Cl)c3)CC2)SC1=S,100% (active)
7,N#Cc1c(NC(=O)CCCN2C(=O)c3ccccc3C2=O)oc(-c2ccccc2)c1-c1ccccc1,-2.49%
8,CC(=O)Nc1ccc(/C=C/C(=O)c2ccccc2)cc1,2.62%
9,Cc1ccc(SCc2c(C(=O)N/N=C/c3cccnc3)nnn2-c2nonc2N)cc1,1.7%
10,CN(CC(=O)Nc1ccc(OC(F)F)cc1)S(=O)(=O)/C=C/c1ccccc1,7.09%
11,O=C(Nc1cccc(C(F)(F)F)c1)c1ccc(N2CCNCC2)c([N+](=O)[O-])c1,-16.4%
12,COc1ccc(/C=C/c2nnc(NC(=O)C(C)C)s2)cc1,-1.02%
13,O=C(CNC(=O)c1ccco1)NNC(=O)c1ccc(Br)cc1,5.78%
14,COc1ccc(-c2csc3nc(-c4ccccc4F)oc(=O)c23)cc1OC,98.7% (active)
15,CCCCCCCCCCOC(=O)Cn1c(COc2cccc(OC)c2)[n+](C)c2ccccc21,104% (active)
16,O=C(CN1C(=O)NC2(CCCC2)C1=O)Nc1cc(C(F)(F)F)ccc1N1CCOCC1,-16.7%
17,CCOC(=O)[C@H]1[C@H]2COc3cc(OC)ccc3[C@@H]2N2C(=O)CN(Cc3ccc(Cl)cc3)C(=O)[C@@]12C,-21.1%
18,O=C(Nc1cccc(S(=O)(=O)NC2=NCCC2)c1)c1ccc(F)cc1F,17.5%
19,COc1cc(OC)nc(S(C)(=O)=O)n1,2.64%
20,Cc1cc(Cl)ccc1NNC(=O)c1snnc1C,75.1% (active)
21,CCOc1ccccc1NC(=O)CCc1ccc(C)o1,0.408%
22,CC(C)c1ccc2c(c1)c(SC(C)(C)C)c(CC(C)(C)C(=O)O)n2Cc1ccc(Cl)cc1,104% (active) and 102% (active)

row,Compound,inhibition
1,Cc1cccc(C)c1Nc1nnc(SCC(=O)NCCCN2CCCC2=O)s1,-7.62%
2,CCC(CO)Oc1cc(NC(=O)c2cccc(F)c2)c2ncn(C(C)C)c2c1 (stereo not drawn),-13.2%
3,C=CCCC(=O)Nc1nc(C)c(-c2csc(Nc3ccc(Cl)cc3)n2)s1,99% (active)
4,CNC[C@H]1Oc2c(NC(=O)C3CCCCC3)cccc2C(=O)N([C@H](C)CO)C[C@@H]1C,1.2%
5,COc1ccc(-c2sc3ccccc3c2-c2ccc(OCCN3CCOCC3)cc2)cc1,136% (active)
6,COc1ccc(/C=C/c2c(-c3cccc(C)c3)oc3ccc(-c4ccc5c(c4)OCO5)cc23)cc1,-7.1%
7,O=[N+]([O-])c1ccc(N=Cc2c(O)ccc3ccccc23)cc1,12.2%
8,O=C(c1ccccc1)N1N=C(c2ccccc2O)CC1c1ccc(Br)cc1 (stereo not drawn),8.94%
9,Cc1nn(C)c(C)c1NS(=O)(=O)c1ccc(OC(F)(F)F)cc1,1.58%
10,COC(=O)C1CCN(C(=O)COC(=O)c2cc(S(=O)(=O)N3CCOCC3)ccc2C)CC1,4.55%
11,Cc1[nH]n(-c2ccccc2)c(=O)c1/C=N/NC(=O)c1ccoc1C,35.2%
12,CC1=NN(c2ccccc2)C(=O)C1C(=O)c1ccc([N+](=O)[O-])cc1 (stereo not drawn),-1.87%
13,CCN(c1ccccc1)S(=O)(=O)c1ccc(C(=O)Nc2ccccc2OC)cc1,16.8%
14,COc1cc2c(cc1O)[C@H](Cc1ccc(Oc3cc(C[C@@H]4NCCc5cc(OC)c(O)cc54)ccc3O)cc1)NCC2,9.97%
15,O=C(COC(=O)c1ccc(F)c(S(=O)(=O)N2CCOCC2)c1)NCc1ccc2c(c1)OCO2,8.38%
16,COc1ccc(CCNc2nc(-c3cccc(NC(C)=O)c3)cs2)cc1OC,-2.96%
17,OCCNc1nc(Nc2ccc(Cl)c(Cl)c2)nc2ccccc12,102% (active)
18,O=[N+]([O-])c1c(NCCO)cc(Sc2nc3ccccc3s2)c2nonc12,78.7% (active)
19,COc1cc(/C=C/C(=O)Nc2ccc(OC)c(S(=O)(=O)N3CCOCC3)c2)ccc1OCC#N,42.4%
20,COc1ccc(Nc2nc(-c3cccnc3)nc3ccccc23)cn1,2.87%
21,COc1ccc(S(=O)(=O)N2CCN(c3cnccn3)CC2)cc1,7%
22,O=C(NN=Cc1ccc(N2CCOCC2)cc1)c1cc2ccccc2cc1O,10.1%

row,Compound,inhibition
1,COc1cccc(NC(=O)COC(=O)c2ccc3ccccc3n2)c1,-12.4%
2,COc1cc(C(=O)OCc2cc(=O)n3ccsc3n2)ccc1OC(C)C,-20.6%
3,COc1ccc(/C=C/C(=O)c2ccc(NS(=O)(=O)c3ccc(C)cc3)cc2)cc1O,99.8% (active)
4,Cc1cc(C)n(-c2c(F)c(F)c(COC(=O)c3ccccc3)c(F)c2F)n1,3.98%
5,CCCc1cc(-c2nc(-c3ccc(C)cc3)cs2)ccn1,101% (active)
6,CN(c1ccccc1)S(=O)(=O)c1ccc(C(=O)N2CCN(c3ccccc3Cl)CC2)cc1,-0.098%
7,CCOC(=O)C1CCN(C(=O)CN2C(=O)NC(C)(c3ccc4cc(OC)ccc4c3)C2=O)CC1 (stereo not drawn),-9.85%
8,Cc1ccc(S(=O)(=O)N2[C@@H](c3cccc4ccccc34)C(C(=O)O)=C[C@H]2C(C)(C)C)cc1,11.1%
9,COc1ccc(Br)cc1C(=O)Nc1cccc(C)c1C,-31%
10,CC(C)(C)OC(=O)N[C@H](C(=O)OC(C)(C)C)c1ccc(Br)cc1,0.862%
11,Cn1cccc1C(=O)OCC(=O)NCCc1ccccc1,6.32%
12,CCN(CC)S(=O)(=O)c1ccc(N2CCCC2)c(NC(=O)c2ccc([N+](=O)[O-])o2)c1,27.4%
13,Cc1ccc(NC(=O)C2CC2)cc1S(=O)(=O)N1CCOCC1,-16%
14,COc1cccc2sc3cc(NCC[C@@H]4CCCN4C)ccc3c(=O)c12,6.75%
15,O=C(COC(=O)c1ccc(F)cc1)NCC1COc2ccccc2O1 (stereo not drawn),-14.2%
16,Cc1ccc(Oc2nc(-c3ccccn3)nc3ccccc23)cc1,4.28%
17,C/C(N)=C(/C#N)C(=O)COC(=O)c1cc(-c2cccc(Br)c2)nc2ccccc12,21.7%
18,CCCc1cc(=O)[nH]c(SCC(=O)Nc2ccc(C(=O)Nc3ccccc3OC)cc2)n1,-1.96%
19,C=CCC[C@H](Cc1ccc(F)cc1)C(=O)OC[C@H](C)NC(=O)[C@H](CC=C)CC(=O)N(CCO)Cc1ccccc1,-9.39%
20,N#CCc1ccc(OC(=O)c2cccnc2)cc1,9.72%
21,CC(C)(C)OC(=O)CNC(=O)c1[nH]cnc1C(=O)N[C@@H](CCCCN)C(=O)OC(C)(C)C,-4.68%
22,Cc1ccc(C)c(NC(=O)CN(C)C(=O)COc2ccc3ccccc3c2)c1,-11.2%

row,Compound,inhibition
1,O=C(CC1SC(N2CCOCC2)=NC1=O)Nc1ccccc1F (stereo not drawn),-28.9%
2,Cc1cccc(NC(=O)CN2CCN(C(=O)C3CCN(C(=O)/C=C/c4ccccc4)CC3)CC2)c1C,-8.71%
3,COc1ccc(OC)c(NC(=O)COC(=O)Cc2ccsc2)c1,-8.27%
4,O=C1NC(=Nc2ccc(Cl)cc2)SC1Cc1cccc(Cl)c1Cl (stereo not drawn),76.5% (active)
5,CCOC(=O)[C@H]1[C@H]2COc3ccc(OC)cc3[C@@H]2N2C(=O)c3ccc(F)cc3NC(=O)[C@@]12C,9.18%
6,O=C(Nc1cccc(S(=O)(=O)N2CCCCC2)c1)c1cncc(Br)c1,-3.28%
7,CC(=O)c1sc(NC(=O)CCN2C(=O)C3CC=CCC3C2=O)nc1-c1ccccc1 (stereo not drawn),-4.39%
8,CCC1(C)NC(=O)N(CC(=O)N2CCN(c3cccc(Cl)c3)CC2)C1=O (stereo not drawn),3.29%
9,Cc1ccc(CC(=O)Nc2ccc(OC(F)F)c(Cl)c2)cc1C,33.3%
10,O=C(c1cnccn1)N1CCN(S(=O)(=O)c2cccc(Cl)c2)CC1,-17.3%
11,Cc1ccc(-n2[nH]c(C)c(/C=N/NC(=O)c3cccc([N+](=O)[O-])c3)c2=O)cc1C,104% (active)
12,COc1ccc(C(=O)N2CCN(c3ccc(C(C)=O)cc3F)CC2)cc1S(=O)(=O)NC1CC1,1.55%
13,CCn1c(=N)n(CC(=O)c2cccc(OC)c2)c2ccccc21,-13.1%
14,CCOC(=O)[C@H]1[C@H]2COc3ccccc3[C@@H]2N2C(=O)CN(Cc3ccccc3)C(=O)[C@@]12C,-9.72%
15,CCCCn1c(CN2CCN(CCO)CC2)nc2ccccc21,-13.9%
16,O=[N+]([O-])c1cc(S(=O)(=O)Nc2cccc(Cl)c2)ccc1N=Nc1c(O)[nH]c2ccccc12,96.2% (active)
17,CCN(CC)C(=O)c1nc[nH]c1C(=O)N(C)Cc1ccccc1,-14.8%
18,COC(=O)Cc1[nH]n(-c2nc3ccccc3s2)c(=O)c1C(C)=Nc1ccc(OC)cc1,32.2%
19,COc1cc(OC)cc(-c2cc3ccc(F)cc3cn2)c1,47%
20,COc1ccccc1N1CCN(C(=O)CSc2ncnc3c2cnn3-c2ccc(C)c(C)c2)CC1,75.8% (active)
21,CCN1/C(=C\c2ccc3ccccc3[n+]2CC)Sc2cc(C)ccc21,89.1% (active)
22,C/C(N)=C(/C#N)C(=O)COC(=O)c1cc(-c2ccccc2)nc2ccc(Br)cc12,-0.788%
